D3 antag – antagonists of human D3 dopamine receptor; D3R cells, DiscoveRx beta-arrestin luminescence, antagonist mode; active compounds read low; max response, negative = inhibition, %; 2.5% of 360,000 active; in the data active = max response below about -50%; inconclusive = no clear call, values can overlap the other calls; note: % is set by controls: 0 for no effect and ±100 for the full control effect
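Cells expressing the human receptor were seeded at 1500 cells/well, incubated overnight at 37 degrees C in 5% CO2, then exposed to library compounds with dopamine controls for 90 minutes at 37 degrees C before luminescent detection.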
D1 antag – blocks dopamine activation of the human D1 receptor; P21728; HEK293 TREx D1 cells, calcium flux, dopamine EC80; active compounds read low; activity change, negative = inhibition, % at 10 µM; 3.2% of 360,000 active; in the data active = activity change below about -30%; note: % is set by controls: 0 for no effect and ±100 for the full control effect
Target sequence (P21728 whole entry, looked up): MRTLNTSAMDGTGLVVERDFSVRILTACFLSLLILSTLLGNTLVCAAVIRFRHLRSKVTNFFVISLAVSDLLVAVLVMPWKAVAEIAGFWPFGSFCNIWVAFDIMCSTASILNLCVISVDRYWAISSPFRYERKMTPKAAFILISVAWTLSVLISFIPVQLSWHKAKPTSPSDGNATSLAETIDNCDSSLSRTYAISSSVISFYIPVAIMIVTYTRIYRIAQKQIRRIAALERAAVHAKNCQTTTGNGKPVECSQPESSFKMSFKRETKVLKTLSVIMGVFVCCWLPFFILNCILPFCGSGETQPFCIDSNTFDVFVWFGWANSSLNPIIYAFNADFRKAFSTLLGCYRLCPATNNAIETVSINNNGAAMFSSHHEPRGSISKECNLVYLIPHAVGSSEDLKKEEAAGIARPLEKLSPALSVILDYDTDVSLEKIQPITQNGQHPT
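Tetracycline-induced HEK293 Trex D1 cells, force-coupled to calcium, dye-loaded; compounds added and read 180 s, then EC80 dopamine added and calcium flux tracked kinetically another 180 s.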
DRD3 agonist – D3 dopamine receptor (human) agonism; P35462; D3R DiscoveRx beta-arrestin cells, luminescence, 90 min; max activation, %; 0.58% of 410,000 active; in the data active = max activation above about 30%; note: 0% is about no effect
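Cells at 1500/well, incubated overnight, then treated with pinned compounds (dopamine as control) for 90 min at 37 degrees C. DiscoveRx reagent added for 30 - 60 minutes at room temperature; luminescence read.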
D1 PAM – potentiators of human D1 dopamine receptor; 0.036% of 360,000 active; HEK293 TREx D1 cells, calcium flux, dopamine EC20 potentiation; potentiation, % at 10 µM; in the data active = potentiation above about 30%; note: 0% is about no effect
Chronic BCR inh – chronic active BCR signaling inhibition; 0.05% of 340,000 active; AID 493014; ABC-DLBCL IkBa-CBG/CBR reporter, luminescence ratio, 4 h; Potency, µM (titrated, usually from 46.1 µM), without a hit: at the highest dose activity change, negative = inhibition, most hits filed as inhibitors; active = well fitted inhibition curve with a large enough effect in the signal ratio, with a control signal flat, not every such curve was filed as active; inconclusive = small, poorly fitted or top-dose-only effect, or effect the other way, or a change in a side signal; the % refers to the signal ratio;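 note: potency is the fitted concentration of half-maximal effect; plate controls were basal doxycycline-induced cells for no effect and cells given 10 µM MG132 for full effect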
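Doxycycline induced both beetle luciferases in TMD8 lymphoma cells; IKK-driven degradation limits the IkappaBalpha-fused green signal, while red luminescence normalises for cell number and nonspecific effects. Compounds tested up to 46 uM, 4 hrs.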
D1 ag – human D1 receptor agonism; P21728; HEK293 T-REx D1 cells, calcium flux, agonist mode; activation, % at 2 µM; 1% of 360,000 active; in the data active = activation above about 30%; note: 0% is about no effect
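Inducible HEK293 T-REx D1 cells, force-coupled to calcium signalling, were plated at 4000 cells/well with tetracycline and held overnight at 30 C. After no-wash calcium dye loading, compound-evoked calcium rise over 180 s flagged agonists.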
An asterisk follows results filed as active; ? = inconclusive; . = no result shown; ! = not confirmed by another sample. Only some compounds are listed: those with a hit (about 6% of all), similar ones and a draw of the others.

SMILES	D3 antag	D1 antag	DRD3 agonist	D1 PAM	Chronic BCR inh	D1 ag
COc1ccc(NC(=O)CN(C)CC(=O)Nc2ccccc2SC)cc1	-20	12	-9	-8	-8%	1
Cc1ccc(-c2ccc(=O)n(C(C)C(=O)Nc3ccccc3Cl)n2)cc1C (stereo not given)	.	6	4	0	.	2
CC(C)C(=O)Nc1cccc(NC(=O)c2cccc(Br)c2)c1	9	-32*	3	-11	?	5
CCCCN1C(=O)CN(C2CCCCCC2)C(=O)C1c1ccc(OCC)c(OC)c1 (stereo not given)	.	-7	8	-4	-16%	-5
Cc1ccc(C2(C)NC(=O)N(CC(=O)Nc3ccccc3N3CCCC3)C2=O)cc1 (stereo not given)	-1	5	1	5	?	47*
CCc1ccccc1NC(=O)NC1CC2CCC(C1)N2Cc1cccs1 (stereo not given)	-54*	13	-30	-4	0%	3
Cc1ccc(CS(=O)(=O)c2ncc(Cl)c(C(=O)Nc3nnc(C(C)C)s3)n2)cc1	0	-1	-21	-1	?	5
Cc1ccc2c(CN3CCN(Cc4ccccc4Cl)CC3)cc(=O)oc2c1	.	6	-36	-1	.	0
CC(Oc1ccc(C#N)cc1)C(=O)c1ccc(F)c(F)c1 (stereo not given)	2	-35*	16	-5	?	12
Cc1cc(C)c(CN2CCCC(CNC(=O)c3ccc(F)cc3)C2)c(-n2cccn2)c1 (stereo not given)	-17	2	-6	-2	2%	0
COc1cc(OC)cc(N2C(=O)CC(N3CCC(C(=O)N4CCCCC4)CC3)C2=O)c1 (stereo not given)	-2	21	-3	-4	-1%	1
Oc1ccc(Cl)cc1/C=N/c1nccs1	11	-12	-11	1	?	3
Cc1ccc(NC(c2nnc(-c3ccccc3)o2)c2ccccc2F)c(Cl)c1 (stereo not given)	.	4	-1	-2	.	4
O=C1c2ccccc2S(=O)(=O)c2cc(N3CCN(C(=O)c4ccccc4)CC3)ccc21	102	.	64*	.	.	.
O=S(=O)(Nc1cccc2cccnc12)c1ccccc1Br	.	-3	.	-5	.	3
Cc1ccc(NC(=O)[C@H](NC(=O)[C@@H]2Cc3ccccc3CN2)c2ccccc2)cc1C	-101*	6	-21	0	3%	3
CNc1cncc(-c2cccc(C(=O)N(C)C)c2)n1	16	.	5	.	.	.
O=C(CSc1nnnn1-c1ccccc1)Nc1ccc(N2CCOCC2)c(Cl)c1	-8	-14	-4	-6	.	1
Cc1cc(C(=O)N2CCCC(C(=O)c3ccc(Cl)cc3C)C2)no1 (stereo not given)	-1	-35*	-5	7	-6%	1
CN(C)c1nc(SCC#N)nc(N(C)C)n1	16	-74*	-1	-8	-29%	0
COC(=O)c1cc(Cl)cc(Cl)c1OS(=O)(=O)N(C)C	21	-30*	16	7	?	1
O=C1C2CCCN2C(=O)N1CCN1CCN(CCO)CC1 (stereo not given)	-10	-13	3	-5	4%	2
NC(=O)[C@@H]1C[C@]2(NC(=O)NC2=O)c2cc(F)ccc2O1	.	.	-1	.	.	.
COc1cc2ccccc2cc1C(=O)NC(=S)Nc1nnn(C)n1	1	13	1	0	7%	3
CCc1ccc(NC(=O)C(CC)c2ccccc2)cc1 (stereo not given)	13	3	2	14	-3%	41*
SMILES	D3 antag	D1 antag	DRD3 agonist	D1 PAM	Chronic BCR inh	D1 ag
Cc1c(-c2ccc(O)cc2)nc2nc(-c3ccccc3)c(-c3ccccc3)nn12	.	6	.	-10	?	86*
CNc1cccccc1=S	?	-56*	5	1	2%	0
COC(=O)c1ccc(CNC(=O)CN2C(=O)NC(Cc3ccccc3)(c3ccccc3)C2=O)cc1 (stereo not given)	12	.	6	.	.	.
O=S(=O)(Nc1cccc(C(F)(F)F)c1)c1ccc(-c2cnc(C3CC3)o2)cc1	.	4	1	-1	.	1
Fc1ccccc1N1CCN(CC2CC3C=CC2C3)CC1 (stereo not given)	-71*	-21	12	-25	0%	2
Cc1ccc(S(=O)(=O)CCC(=O)N2CCN(c3ccc(Cl)cc3)CC2)cc1	13	9	32*	-7	10%	-1
CNCC[C@@H](Oc1ccccc1C)c1ccccc1	-57*	.	-57	.	.	.
OC(COCC1COc2ccccc2O1)CN1CCN(c2ccccn2)CC1 (stereo not given)	-24	4	75*!	-2	-1%	1
CC(C)CNC(=S)NNC(=O)c1csc2c1CCC(C)C2 (stereo not given)	-55*	3	-34	4	-3%	0
CC(NNC(=S)N1CCCCCC1)c1ccc2ccccc2n1 (stereo not given)	-6	.	-13	.	.	.
CCOc1ccccc1NC(=O)c1c(C)cc(C)nc1SCC(=O)c1cccc(OC)c1	.	6	2	1	.	2
CC(=O)c1c(C)[nH]c(C(=O)Nc2cccc3ccccc23)c1C	6	-33*	6	-10	-5%	10
CC1CCCCC1NS(=O)(=O)c1ccc(S(=O)(=O)N2CCN(CCC#N)CC2)cc1 (stereo not given)	15	-35*	-2	-9	2%	5
CN(C)/C=N/c1sc2c(c1C#N)CC(C)(C)NC2(C)C	43	-45*	-3	-27	-12%	2
C1=C(c2ccccc2)CCN(c2ncnc3nc[nH]c23)C1	-22	-66*	-6	-10	?	2
CCCSCCCNC(=O)c1sc2nc(C)cc(C)c2c1-n1cccc1	.	4	-7	-1	.	1
C[C@@H](O)[C@H]1C(=O)N2C(C(=O)O)=C([C@H]3CCCO3)S[C@H]12	.	.	-2	.	.	.
O=C(OCc1nc2ccccc2[n+]([O-])c1C(=O)c1ccccc1)c1cccnc1	-55*	7	2	7	-7%	1
CC1(C)CC(=O)C2=C(C1)Nc1ccccc1NC2c1ccccc1F (stereo not given)	6	-4	7	-2	5%	-2
CCn1c(=O)c([N+](=O)[O-])c(Cl)c2ccccc21	-115*	-9	-23	-4	?	1
CN(C)S(=O)(=O)N(CC(=O)N1CCOCC1)c1ccccc1	-52*	3	-7	-7	1%	0
Cc1ccc(C)c(N2CCN(CCCNC(=O)c3ccc4nc(CCc5ccccc5)oc4c3)CC2)c1	.	2	-20	1	.	23
